High-throughput results: PubChem, several laboratories
GalR3 antag: human GalR3 antagonism. HEK293 GalR3-CNG cAMP membrane potential fluorescence; galR3 body fused to GalR1 C-terminus. actives 0.44% (n = 360,000). inhibition, % at 3 µM. AID 651719. O60755;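 active = inhibition above the screen-wide average plus 3 SD, cut at about 13% in these data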;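 note: forskolin and galanin both at EC90 stimulate the cells; cAMP rise reported by CNG channel membrane potential dye signal; 0% = forskolin plus galanin with DMSO and 100% = forskolin alone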
Target sequence (O60755 1-299 limits assumed): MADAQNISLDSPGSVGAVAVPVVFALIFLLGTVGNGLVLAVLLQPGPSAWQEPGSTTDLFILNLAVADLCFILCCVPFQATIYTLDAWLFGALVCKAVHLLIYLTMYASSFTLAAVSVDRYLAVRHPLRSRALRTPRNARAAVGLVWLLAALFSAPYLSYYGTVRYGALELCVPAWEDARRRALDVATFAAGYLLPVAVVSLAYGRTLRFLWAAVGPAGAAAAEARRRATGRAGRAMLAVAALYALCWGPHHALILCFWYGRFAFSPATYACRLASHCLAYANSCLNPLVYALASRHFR
Gli-Sufu block: Gli-Sufu pathway antagonism; Sufu-KO-LIGHT fibroblasts, Gli luciferase reporter luminescence; inhibition, % at 5 µM; actives 0.74% (n = 340,000); AID 588413;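 active = inhibition above about 55%, limit read from the data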;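 note: 0% = DMSO-treated cells and 100% = wells with medium but no cells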
Cardio protect: protects H9c2 cardiomyocytes from peroxide injury | actives 0.63% (n = 360,000) | AID 588492 | H2O2 injury protection, ATPLite, 2 h | protection from H2O2 cell death, % at 20 µM;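 active = compounds giving at least 50% protection of heart cells from peroxide-induced death in the single-dose screen, raw or plate-pattern-corrected value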;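 note: 0% = DMSO wells with peroxide and 100% = DMSO wells without peroxide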
COUP-TFII inh: inhibitors of human COUP-TFII (NR2F2); HEK293T NGFI-A luciferase reporter, luminescence; inhibition, % at 8.6 µM; actives 0.7% (n = 370,000); AID 686940; P24468;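 active = inhibition above a per-plate cutoff, mean inhibition of test wells between control levels plus 3 SD, cut at about 38% in these data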;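 note: cells cotransfected with COUP-TFII expression vector driving the NGFI-A reporter; 0% = median of COUP-TF2 test wells and 100% = reporter-only cells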
GAA850 FXN act: frataxin GAA850 promoter activation | HEK293 lucGAA850 FXN promoter luciferase reporter, 24 h; percent of 10 µM SAHA response | activation, % at 6 µM | actives 0.56% (n = 360,000) | AID 540364;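 active = activation above the average of all compounds screened plus 3 SD, cutoff fixed separately per campaign, cut at about 7.5% in these data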;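 note: 0% = DMSO wells and 100% = 10 µM SAHA wells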
SMARCA2 activ: activators of SMARCA2 function. MG213 cells, MMTV-luciferase reporter, dexamethasone, overnight. activation, % at 9.1 µM. actives 1% (n = 370,000). AID 652017; in the data active = activation above about 7.8%;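 note: 0% = vehicle wells and 100% = reference activator wells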
GalR3 antag conf: GalR3 (human) antagonism, confirmation; HEK293 GalR3 CNG cAMP biosensor, membrane potential fluorescence; galR3 fused to GalR1 carboxy tail; challenged with forskolin and galanin at EC90; AID 652245; actives 59% (n = 1,600); shares compounds with GalR3 antag; inhibition, % at 3 µM;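 active = inhibition above the primary screen's cutoff, the mean inhibition of all screened compounds plus 3 SD, cut at about 13% in these data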;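 note: 0% = forskolin plus galanin and 100% = forskolin alone with DMSO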
HEK-CNG parental: parental cell agonism counter-screen for GalR3 antagonists. shares compounds with GalR3 antag. HEK293-CNG parental cells, cAMP membrane potential fluorescence; normalised: DMSO wells 0%, forskolin wells 100%. activation, % at 3 µM. actives 10% (n = 1,600). AID 652268; in the data active = activation above about 1.3%
Gal4-VP16 ctr: inhibits VP16 reporter, flagging COUP-TFII antagonist hits; shares compounds with COUP-TFII inh; HEK293 Gal4-VP16 luciferase reporter, luminescence; inhibition, % at 8.5 µM; actives 25% (n = 2,500); AID 687007; in the data active = inhibition above about 13%
NR2F2 inh conf: COUP-TFII (NR2F2) inhibition, confirmation assay | shares compounds with COUP-TFII inh | inhibition, % at 8.5 µM | AID 687008 | HEK293 NGFI-A luciferase reporter, luminescence | actives 45% (n = 2,500);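 active = mean inhibition over three repeats above a set limit taken from the earlier primary screen, cut at about 38% in these data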;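 note: 100% = cells given the luciferase reporter alone without the COUP-TF2 vector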
* = called active by the depositor; · = not tested or not shown. In the library only some 3.4% were active in any assay of this set; here they are far more common.

SMILES	GalR3 antag	Gli-Sufu block	Cardio protect	COUP-TFII inh	GAA850 FXN act	SMARCA2 activ	GalR3 antag conf	HEK-CNG parental	Gal4-VP16 ctr	NR2F2 inh conf
O=C(COC(=O)c1n[nH]c2ccccc12)Nc1ccc(S(=O)(=O)N2CCCC2)cc1	104*	1	4	46*	-4	-1	110*	-1	1	21
c1ccc2nc(-c3ccc(N4CCOCC4)cc3)ccc2c1	-5	-24	-12	-33	-4	2	·	·	·	·
Cc1nc(CN(C)C(=O)c2cc(COc3ccc4ncccc4c3)on2)cs1	68*	50	-31	58*	-3	-5	108*	0	0	52*
COc1ccc(CCNC(=O)c2ccc(Cl)c(S(=O)(=O)N3CCCCCC3)c2)cc1	88*	-5	-13	63*	-4	-4	99*	0	5	41*
COc1cc(Cl)c(C)cc1NC(=O)COc1ccc(C)nc1[N+](=O)[O-]	-3	-39	-3	-6	1	7	·	·	·	·
Nc1ncnc2c(C3OC(CO)C(O)C3O)scc12 (centres undefined)	61*	44	-4	67*	-12	-9	47*	0	22*	23
CCC(NC(=O)Nc1nnc(C(F)(F)F)s1)(C(F)(F)F)C(F)(F)F	58*	-4	-31	67*	-10	-5	84*	0	17*	60*
O=C(Nc1ccccc1Oc1ccccc1)NC1CCCCN(Cc2ccc(Cl)cc2)C1=O (centres undefined)	·	·	·	1	·	-2	·	·	·	·
O=C(Nc1cccc(F)c1)N1CCCCCC1	-4	0	-3	-4	0	6	·	·	·	·
Cc1onc(-c2ccccc2)c1C(=O)NC(=S)NNC(=O)c1ccc(O)cc1	·	3	34	-2	1	-4	2	0	·	·
O=C(CCCc1nc(-c2ccccc2)no1)NC1CCCC1	-2	16	1	-4	1	-2	·	·	·	·
Cc1sc2ncnc(NC3CCN(Cc4ccccc4)CC3)c2c1C	83*	78*	-22	56*	-2	-5	102*	1.2*	5	52*
Cc1cccc(NS(=O)(=O)c2cccc3nsnc23)c1	-1	0	7	-2	-3	0	·	·	·	·
O=C(COc1ccc(Br)cc1Br)NC1CCCC1	42*	-48	-14	47*	3	-4	73*	0	-123	-3
COc1cccc2c1OCC/C2=N\NC(=O)C(C)Oc1ccc([N+](=O)[O-])cc1 (centres undefined)	-5	21	-1	-11	3	-2	·	·	·	·
CC(C)(C)CN1C(N)=NC[C@@H]1Cc1ccccc1	·	6	-1	-68	0	-1	4	0	·	·
CNc1ccccc1/C(O)=C(\C#N)C(=O)NCc1cccs1	·	·	·	16	·	-2	·	·	·	·
CCCCCC[n+]1ccccc1/C=C/c1ccc(N(C)C)cc1	16*	·	-24	92*	-10	-14	16*	41*	25*	89*
CC(=O)c1cc(-c2ccc(Cl)c(Cl)c2)c(=O)n2c1CCC2	·	·	·	-2	·	-1	·	·	·	·
COCCn1c(C)cc(C(=O)COc2nc3ccccc3nc2C)c1C	98*	24	-26	67*	0	-4	85*	0	6	47*
NC(=O)c1nnn(Cc2cc(Cl)c(C(=O)c3ccc(Cl)cc3)c(Cl)c2)c1N	97*	·	·	55*	·	-8	120*	-1	5	54*
CCCCCCCCCC[n+]1cccc2c3ccccc3ccc21	50*	89*	-33	83*	-13	-11	51*	8.2*	20*	82*
CCOC(=O)[C@]12CCCC=C1N(CCC1=CCCCC1)C(=O)[C@H](CC(=O)NCc1cccc(C(F)(F)F)c1)C2	-10	·	·	-8	·	-3	·	·	·	·
O=C(NCC1CCN(Cc2ccc(Cl)cc2)CC1)C1CCCN(c2ncnc3c2nc2n3CCCCC2)C1 (centres undefined)	62*	45	-2	58*	-3	-4	84*	2.0*	8	34
CSc1ccc(C(=O)C2CCCN(C(=O)CCc3c(C)nn(C)c3C)C2)cc1 (centres undefined)	86*	39	-15	58*	0	-2	95*	0	-2	34
SMILES	GalR3 antag	Gli-Sufu block	Cardio protect	COUP-TFII inh	GAA850 FXN act	SMARCA2 activ	GalR3 antag conf	HEK-CNG parental	Gal4-VP16 ctr	NR2F2 inh conf
CC(C)(C)c1ccc(C(=O)Nc2ccc(Oc3cccnc3)nc2)cc1	111*	-5	-13	64*	-4	-11	114*	0	-8	61*
Cc1cc(Cl)c(S(=O)(=O)NC2CCCC2)cc1OCC(=O)NC1CCCCC1	66*	22	2	53*	-6	-5	47*	0	3	53*
NC(N)=NS(=O)(=O)c1ccc(N/C=C/C(=O)c2ccc(Cl)c(Cl)c2)cc1	7	2	-11	-3	4	-3	·	·	·	·
CC(/C=N/NC(=O)c1nnn(-c2nonc2N)c1CN1CCCCC1)=C\c1ccccc1	-5	-1	3	-4	0	-1	·	·	·	·
COc1ccc(CCC(=O)Nc2ccc(Cl)c(S(=O)(=O)N3CCCC3)c2)cc1	66*	2	-9	59*	-1	-6	112*	0	-1	38*
Cc1ccc(-n2c(SCC(=O)Nc3ccccc3-c3ccccc3)nnc2-c2ccccn2)cc1	·	·	·	-16	·	-3	·	·	·	·
Cc1nc2sc(C(=O)NCc3nccs3)c(N)c2c(C)c1Cl	·	·	·	-35	·	1	·	·	·	·
COc1ccc(C(=O)Nc2ccc(S(=O)(=O)N3CCc4ccccc43)cc2)cc1	30*	-12	-11	59*	-4	-6	86*	-2	-17	42*
O=C(N/N=C/c1cccc2nccnc12)c1ccccc1O	-4	2	12	-14	2	1	·	·	·	·
